The sample as a whole holds a higher share of hits than the screen did.
TcdB inh: TcdB glycohydrolase inhibitors, primary screen, biochemical, single point, plate reader | TcdB glycohydrolase enzymatic assay | inhibition, % at 9.99 µM | 350,000 tested, 0.24% active; in the data active = inhibition above about 10%
Bead autofluor: counter-screen for toxin protease inhibitors: compound fluorescence; compound autofluorescence counterscreen, microsphere flow cytometry; stronger effect = higher value; fluorescence intensity (test concentration not listed); 360,000 tested, 3.1% active; in the data active = fluorescence intensity above about 16000; inconclusive = no clear call, values can overlap the other calls
BoNT-A LC inh2: BoNT/A light chain protease inhibitors, primary screen, biochemical, flow cytometry, MLPCN library; Botulinum neurotoxin type A light chain protease (Clostridium botulinum A str. ATCC 3502); multiplex microsphere protease substrate cleavage; inhibition, % at 10 µM; 360,000 tested, 0.17% active; also: plate controls were buffer without enzyme for full effect and enzyme alone for no effect
BoNT F protease: BoNT/F light chain protease inhibitors, primary screen, biochemical, flow cytometry, MLPCN library; Botulinum neurotoxin type F light chain protease (Clostridium botulinum); 360,000 tested, 0.22% active; AID 588497, 2011; inhibition, % at 10 µM; Multiplex microsphere protease cleavage assay; in the data active = inhibition above about 35%, passing the limit was not always enough; inconclusive = no clear call, values can overlap the other calls; also: plate controls were buffer without enzyme for full effect and enzyme alone for no effect
Anthrax LF prot: Bacillus anthracis LF protease inhibitors, primary screen, biochemical, multiplex microsphere, MLPCN library | Lethal factor (Bacillus anthracis), P15917 | multiplex microsphere protease cleavage assay | 360,000 tested, 0.12% active | AID 588501, 2011 | inhibition, % at 10 µM; also: plate controls were buffer without enzyme for full effect and enzyme alone for no effect
The depositor's hits bear a star; u = inconclusive; x = no result shown. Rule as the data show it, unless noted: active = inhibition above about 30%; inconclusive = no clear call, values can overlap the other calls; inactive = below that.

SMILES	TcdB inh	Bead autofluor	BoNT-A LC inh2	BoNT F protease	Anthrax LF prot
CCOC(=O)c1oc2ccc(S(=O)(=O)N3CCOCC3)cc2c1C	1	16344*	u	-1	-1
O=C(c1cccc(F)c1)N1CCCCN2[C@H](C1)[C@H](c1ccc(-c3cccnc3)cc1)[C@@H]2CO	0	x	x	x	x
CCOC(=O)c1cc(-c2ccc(OC)cc2F)nc2c1c(C)nn2CCC#N	x	25362*	u	-5	-4
CC(C)(C)c1nc(CN2CCOCC2)ccc1O	x	21380*	2	2	-2
COc1cccc(CNCCSc2nnnn2C)c1	x	10456	0	3	-2
CC1CC(=O)N(Cc2ccccc2)c2ccccc2N1C=O (stereo unspecified)	x	20499*	0	0	-5
O=S(=O)(c1cccc(-c2nnc(-c3cccnc3)o2)c1)N1CCCCC1	x	19643*	u	1	0
O=C(CN1C(=O)NC2(CCCC2)C1=O)Nc1nc(-c2ccc(F)cc2)cs1	x	10228	-1	-7	5
O=C(c1cccn2c(=O)c3ccccc3nc12)N1CCC2(CC1)OCCO2	x	22328*	-1	-1	-1
COc1cc(CN=C(C)c2c(O)n(C)c(=O)n(C)c2=O)cc(OC)c1	-1	6101	0	6	-5
O=C(Cc1ccccc1F)NNC(=O)c1cccs1	0	3688	0	2	-1
C[C@@H]1CN([C@@H](C)CO)C(=O)c2cc(NC(=O)c3ccncc3)ccc2O[C@@H]1CN(C)S(=O)(=O)c1ccc(F)cc1	1	x	x	x	x
COc1ccccc1-c1ccc([C@@H]2[C@@H](C#N)N(C(=O)NC(C)C)[C@@H]2CO)cc1	-1	x	x	x	x
Cc1ccc(P(=O)(CO)c2ccc(C)cc2)cc1	x	16417*	-1	-3	-1
CC(=O)Nc1nc(=S)n(-c2ccccc2)[nH]1	x	22526*	2	2	0
Cc1ccc2nc(SCC(=O)Nc3nnc(SCC(N)=O)s3)[nH]c2c1	x	20623*	0	-1	-2
COC(=O)[C@@H]1[C@@H](CO)[C@@H]2Cn3c(ccc(-c4ccncc4)c3=O)[C@@H]2N1Cc1cccc(F)c1	0	x	x	x	x
Cc1ccc2[nH]c(=O)c(NC(N)=S)nc2c1	x	20753*	0	-3	-4
C[C@@H]1CN([C@@H](C)CO)C(=O)c2cccc(NC(=O)Nc3ccc4c(c3)OCO4)c2O[C@H]1CN(C)C	-1	x	x	x	x
COc1ccc(C(=O)c2oc3ccccc3c2N)cc1	x	20810*	-4	-8	-2
COc1ccc(C(=O)CSc2nnc(CN3CCCCC3)n2-c2ccc(F)cc2)cc1OC	x	2073	0	-28	2
O=C(CN1CCN(Cc2ccccc2)C1=O)NCCCN1CCOCC1	1	5999	0	-1	-2
CCCCOc1ccc(Cl)cc1CSc1n[nH]c(C)n1	x	10757	-1	-3	-1
O=C(Nc1nc2ccccc2s1)c1ccccc1	1	4130	-1	0	-4
O=C(Nc1cc(F)ccc1F)N1CC(=O)N2[C@@H](CO)[C@H](c3ccc(/C=C/c4ccccc4)cc3)[C@@H]2C1	-1	x	x	x	x
SMILES	TcdB inh	Bead autofluor	BoNT-A LC inh2	BoNT F protease	Anthrax LF prot
O=C(C[C@H]1C[C@H]2c3cc(NC(=O)NC4CCCC4)ccc3O[C@H]2[C@@H](CO)O1)NCc1ccc2c(c1)OCO2	0	x	x	x	x
C[C@@H]1CN([C@@H](C)CO)C(=O)c2cc(NS(=O)(=O)c3ccc(F)cc3)ccc2O[C@@H](C)CCCCO[C@H]1CN(C)C(=O)CCC(F)(F)F	0	x	x	x	x
CC(=O)Nc1ccc(S(=O)(=O)N2CCCN(S(=O)(=O)c3ccc(C)cc3)CC2)cc1	x	27039*	-10	-15	-2
CC(C)NC(=O)Nc1cccc2c1O[C@H](CN(C)Cc1ccc(Cl)c(Cl)c1)[C@@H](C)CN([C@@H](C)CO)C2=O	1	x	x	x	x
O=C1c2cccc3c(O)ccc(c23)C(=O)N1Cc1ccccc1	x	7829	1	111*	51*
CSC(=O)CC(=O)NC(=O)c1ccccc1	x	25369*	-4	-6	-2
CC(=NCc1ccc(F)cc1)c1c(O)n(C)c(=O)n(C)c1=O	x	19909*	u	0	0
NS(=O)(=O)c1ccc(N/N=C/c2ccccc2C(=O)O)c([N+](=O)[O-])c1	0	3365	-1	-1	1
C[C@@H]1CN([C@@H](C)CO)C(=O)c2cc(-c3cncnc3)cnc2O[C@H]1CN(C)C(=O)Cc1cccnc1	-1	x	x	x	x
Cc1cc2n(n1)C(c1cn(-c3ccccc3)nc1C)Nc1ccccc1-2 (stereo unspecified)	x	22907*	u	-1	-1
CC(C)CC#Cc1ccc2c(c1)O[C@@H](CN(C)S(=O)(=O)c1ccc(F)cc1)[C@H](C)CN([C@@H](C)CO)S2(=O)=O	-2	x	x	x	x
COc1cccc(C2=NOC(C(=O)Nc3cccc(C(C)=O)c3)C2)c1 (stereo unspecified)	x	19143*	9	11	-3
Cc1cccc(-c2c3c(=O)n(C)c(=O)n(C)c3cn2-c2ccc(O)cc2)c1	x	20937*	-1	-2	0
Nc1nonc1-c1noc(CCCOc2ccc(Cl)cc2Cl)n1	x	22747*	u	-2	-2
COc1ccc(Cn2c(CCC(=O)Nc3ccccc3)nc3cccnc32)cc1	x	3486	2	14	-1
Cc1ccc(N(CC(=O)N2CCN(C3CCCCC3)CC2)S(=O)(=O)c2cccnc2)cc1	x	21207*	u	1	1
COc1ccc(C[C@H]2CCc3cnnn3COC[C@H](Cc3ccccc3)NC2=O)cc1	-2	x	x	x	x
CCN(CCC(=O)O)c1ccccc1	x	3322	0	-3	0
C[C@H](CO)N1C[C@H](C)[C@H](CN(C)CC2CC2)OCCCC[C@H](C)Oc2ccc(NC(=O)Nc3ccccc3)cc2C1=O	0	x	x	x	x
Cn1c(CSCc2ccc(Cl)cc2)nnc1SCC(=O)Nc1nccs1	0	16354*	0	-1	0
CO[C@H]1CN(C)C(=O)c2cc(NC(=O)C3CC3)ccc2OC[C@@H](C)N(CC2CC2)C[C@H]1C	0	x	x	x	x
O=S(=O)(c1cccc(Cl)c1)N1CCCC1	0	24145*	-1	-2	-1
CCOc1ccc(NC(=O)CSc2nnc(CCNC(=O)c3ccc(OC)cc3)n2C)cc1	-3	16470*	u	0	2
O=S(=O)(NCCSc1ccc(Cl)cc1)c1ccc(F)cc1	x	16419*	0	-4	-2
CCN(CC)C(=O)c1ccc(NC(=O)Cn2nc(C)c3ccccc3c2=O)cc1	x	22310*	u	3	-4
COc1ccc(S(=O)(=O)N[C@H]2C=C[C@H](CC(=O)N3CCN(c4ccccc4)CC3)O[C@H]2CO)cc1	0	x	x	x	x
CN(C)C(=O)C[C@H]1CC[C@H]2[C@@H](COC[C@H](O)CN2CC2CCCC2)O1	-8	x	x	x	x
O=C(NCCC1=CCCCC1)c1cc(COc2c(F)cccc2F)on1	0	5517	-2	-5	1
CC(C)CCn1c(CN2CCN(Cc3ccccc3)CC2)nc2c1c(=O)n(C)c(=O)n2C	x	20587*	u	-1	3
O=C(NCC[C@@H]1CC[C@H](NC(=O)C2CC2)[C@H](CO)O1)c1cc(Cl)cc(Cl)c1	0	x	x	x	x

Bioassay records from PubChem BioAssay.
